Results: PubChem BioAssay (NCI)
The panel holds about 83,000 compounds, 20% with a hit somewhere; the sample as a whole holds those more often.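 The test compound was applied at a single concentration to cells in 96-well plates for 48 hours, and percent growth was recorded.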 A number with no mark means an inactive call. The source made the active and inactive calls. How the source made its calls: active means growth percent below 10; inactive means the rest.

Assays:
Test in all cases: NCI-60 one-dose screen, 48 h (100 = growth as untreated, 0 = no growth, -100 = all killed)
Settings in all cases: 10 µM unless noted
NCI-H23 lung = test system: NCI-H23 lung
NCI-H226 lung = test system: NCI-H226 lung
NCI-H322M lung = test system: NCI-H322M lung
HOP-62 NSCLC = test system: HOP-62 NSCLC
NCI-H460 lung = test system: NCI-H460 lung
HOP-92 NSCLC = test system: HOP-92 NSCLC
NCI-H522 lung = test system: NCI-H522 lung
A549/ATCC NSCLC = test system: A549/ATCC NSCLC
786-0 renal = test system: 786-0 renal
COLO 205 colon = test system: COLO 205 colon
DU-145 prostate = test system: DU-145 prostate
K-562 leukemia = test system: K-562 leukemia
MALME-3M melanoma = test system: MALME-3M melanoma
MDA-MB-231 breast = test system: MDA-MB-231 breast
RXF 393 renal = test system: RXF 393 renal
SF-268 CNS = test system: SF-268 CNS
SF-295 CNS = test system: SF-295 CNS
SF-539 CNS = test system: SF-539 CNS
UACC-257 melanoma = test system: UACC-257 melanoma
M14 melanoma = test system: M14 melanoma

SMILES | growth (NCI-H23 lung) | growth (NCI-H226 lung) | growth (NCI-H322M lung) | growth (HOP-62 NSCLC) | growth (NCI-H460 lung) | growth (HOP-92 NSCLC) | growth (NCI-H522 lung) | growth (A549/ATCC NSCLC) | growth (786-0 renal) | growth (COLO 205 colon) | growth (DU-145 prostate) | growth (K-562 leukemia) | growth (MALME-3M melanoma) | growth (MDA-MB-231 breast) | growth (RXF 393 renal) | growth (SF-268 CNS) | growth (SF-295 CNS) | growth (SF-539 CNS) | growth (UACC-257 melanoma) | growth (M14 melanoma)
N#Cc1nc(-c2ccc(F)cc2)oc1S(=O)(=O)N1CCN(c2ccc(F)cc2)CC1 | 72.8% | 91.7% | 100% | 109% | 102% | 123% | 43.5% | 104% | 100% | 86.7% | 102% | 17.6% | 104% | 92% | 95.3% | 106% | 106% | 101% | 97.9% | 88.2%
CC1O[C@@H]2C[C@@](O)([C@H]1O)n1c3ccccc3c3c4c(c5c6ccccc6n2c5c31)C(=O)NC4=O (stereo not given in full) | 33.7% | 37.2% | 62.8% | 13.4% | 11.3% | 121% | 30.7% | 32.3% | 48.8% | 11.2% | 57.8% | 30% | 50.3% | 57.8% | 49.2% | 49.8% | 19.2% | 33.2% | 47.9% | 25.7%
CCc1ccc(CCC(=O)Nc2ncc(Cc3ccc(Cl)cc3)s2)o1 | 54.9% | 61.8% | 52% | 30.9% | 6.53% (active) | 69.8% | -3.33% (active) | 29.6% | 41.2% | 12.3% | 14.4% | 10.9% | 46.4% | 60.7% | -12.8% (active) | 58.4% | 17% | 2.47% (active) | 56.6% | 8.78% (active)
CCn1cc(C(=O)N/N=C/c2ccc(Br)cc2)c(=O)c2cc(F)c(N3CCNC(C)C3)c(F)c21 (stereo not given) | 91% | 97.3% | 85.8% | 88.8% | -50.8% (active) | 61.2% | 78.5% | 45.3% | 63.9% | 32.1% | 31.4% | -12.6% (active) | 58.7% | 54.8% | 61.3% | 62.6% | 74.5% | 71.4% | 104% | 42.7%
O=C(CBr)CN1C(=O)c2ccccc2C1=O | 95.1% | 98.7% | 101% | 97.9% | 108% | -10.6% (active) | 101% | 103% | 101% | 101% | 104% | 89.7% | 100% | 107% | 120% | 99.1% | 101% | 96.2% | 101% | 104%
Brc1ccc(-c2cnc3nonc3n2)cc1 | 68% | 100% | 94% | 105% | 96.7% | 86.9% | 66% | 91.9% | 84.2% | 71.3% | 87.7% | 38.7% | 53.9% | 69.1% | 74.5% | 87.1% | 91.4% | 94.8% | 66.9% | 80.1%
Cc1ccc2nc(Cl)c(Cn3nnnc3SCc3ccccc3)cc2c1 | 91.8% | 79.6% | 105% | 86% | 98.4% | 70.6% | 77.5% | 92.5% | 95% | 110% | 101% | 87.9% | 114% | 88.2% | 99.9% | 93.9% | 88.1% | 94.4% | 105% | 89.3%
COc1ccc(-c2nnc(SCC(=O)Nc3ccc(/C(C)=N\O)cc3)n2-c2ccccc2)cc1OC | 68.8% | 81.9% | 75.7% | -26.4% (active) | 102% | -8.56% (active) | 35.3% | 70.7% | 64.5% | 99.1% | 88.3% | 105% | 61.8% | 47.9% | 32.3% | 30.6% | 39.1% | 43% | 91.8% | 89.9%
CCOC(=O)c1c(C)nn(CC(O)c2ccccc2)c1NC(=O)Nc1cccc(F)c1 (stereo not given) | 97% | 85.4% | 88.8% | 91.2% | 93.6% | 71.8% | 81.8% | 87% | 88.7% | 102% | 94.3% | 88.5% | 101% | 93% | 85.2% | 83.7% | 78.9% | 98.8% | 91% | 96.2%
COc1ccc(/C=C/C(=O)c2ccc(Nc3nc(Nc4ccc(F)cc4)nc(Nc4ccc(Cl)cc4)n3)cc2)cc1 | 93.3% | 122% | 152% | 112% | 94.2% | 44.7% | 61.9% | 90.5% | 92.6% | 96% | 104% | 85.4% | 164% | 95.3% | 1.27% (active) | 100% | 81.8% | 109% | 107% | 95.2%
CCCCCCC(=O)Nc1ncc(Cc2ccc(C)cc2)s1 | 59.3% | 64.1% | 58.4% | 40.3% | 23.4% | 60.4% | 22.2% | 47.5% | 46% | 16.5% | 42.2% | 24.2% | 58.6% | 59.9% | -7.29% (active) | 58.1% | 34.6% | 20.6% | 55.2% | 31.6%
CNC(=O)c1cc(Oc2ccc3nc(NC(=O)Nc4ccc(Cl)c(Cl)c4)sc3c2)ccn1 | 28.9% | 23.1% | 63.7% | 14.7% | 30.8% | 64.4% | 48.4% | 10.9% | 40.5% | 80.8% | 35.3% | 62.5% | -5.7% (active) | 39.5% | 88.6% | 11.9% | -0.659% (active) | 22.5% | 74.7% | 1.23% (active)
Cc1cc2oc(=O)cc(CP(=O)(O)O)c2cc1O | 100% | 102% | 91.2% | 97.3% | 103% | 100% | 93.9% | 99.9% | 105% | 104% | 103% | 107% | 85.8% | 97.4% | 103% | 96.6% | 100% | 96.8% | 94.5% | 103%
O=C(CN1C(=O)/C(=C/c2ccco2)SC1=S)NCCc1c[nH]c2ccc(F)cc12 | 94.7% | 92.4% | 102% | 117% | 103% | 102% | 82.5% | 102% | 104% | 115% | 108% | 101% | 108% | 102% | 110% | 93.6% | 99.4% | 95.2% | 113% | 106%
Cc1cc2nc3c4ccccc4n(CCN(C)C)c3nc2cc1C | 8.98% (active) | 11.3% | 0.121% (active) | 2.09% (active) | -32.7% (active) | 28.1% | -19.1% (active) | -33.8% (active) | 23.2% | -29.8% (active) | 1.97% (active) | 8.35% (active) | -10.5% (active) | 3.96% (active) | 8.24% (active) | 31.2% | 27.6% | 12.2% | 2.35% (active) | 13.2%
